# FBW7 act: activators of human E3 ligase FBW7; AlphaScreen FBW7–phospho-cyclin E peptide binding, activator screen; normalized activity (activation), % at 26.1 µM; hit rate 0.13% among 650,000; AID 1259310; in the data active means normalized activity above about 1.9%;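 further: purified mutant Fbw7 with reduced substrate affinity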
# GPR151 ag: activates the human receptor GPR151; Q8TDV0; PathHunter beta-arrestin GPR151 cells, luminescence; activation, % at 11.2 µM; hit rate 1% among 650,000; AID 1508602; in the data active means activation above about 4.9%;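 further: 0% = median of compound wells and 100% = cells with positive control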
# MITF primary: human MITF inhibition, primary screen; O75030; AlphaScreen MITF homodimerization, bead proximity signal; inhibition, % at 2.6 µM; hit rate 0.91% among 650,000; in the data active means inhibition above about 50%;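 further: 0% = vehicle wells with protein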
# TEAD-YAP block: TEAD-YAP interaction inhibition; HEK-TIYL cells, TEAD-Gal4/YAP UAS-luciferase luminescence; inhibition, % at 9.12 µM; hit rate 1.4% among 640,000; in the data active means inhibition above about 32%;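 further: 0% = median of test compound wells and 100% = reference inhibitor wells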
# GPR151 conf act: human GPR151 activation, confirmation screen; 6,700 tested, under 10 active; activation, % at 11.2 µM; shares compounds with GPR151 ag; GPR151 PathHunter beta-arrestin cells, luminescence, 90 min; % of EA-reagent control over plate median;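 active means mean percent activation across replicates above the confirmation screen cutoff of 4.91%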
# GPR119 counter: counter-screen for GPR151 activators: effect on human GPR119 | GPR119 PathHunter beta-arrestin cells, luminescence, 90 min; 0 = compound-well median, 100 = enzyme-acceptor control | shares compounds with GPR151 ag | activation, % at 11.2 µM | hit rate 0.3% among 6,700;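 active means mean percent activation in the counterscreen above 29.09%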;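 further: counterscreen on off-target GPR119 to flag nonselective hits from the GPR151 activator screen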
# Target sequence (Q8TDV5 whole entry, looked up): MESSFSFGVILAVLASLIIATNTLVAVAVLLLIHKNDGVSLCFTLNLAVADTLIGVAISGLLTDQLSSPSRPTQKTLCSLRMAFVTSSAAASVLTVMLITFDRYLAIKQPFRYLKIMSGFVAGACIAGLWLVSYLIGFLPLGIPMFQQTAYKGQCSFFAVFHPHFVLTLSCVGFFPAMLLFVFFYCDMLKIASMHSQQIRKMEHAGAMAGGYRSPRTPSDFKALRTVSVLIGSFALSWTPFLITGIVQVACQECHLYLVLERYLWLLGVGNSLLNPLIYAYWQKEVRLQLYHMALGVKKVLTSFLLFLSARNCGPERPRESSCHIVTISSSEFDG
# * = called active by the depositor; · = no result given. Most compounds without a hit are left out; they make up all but 3.5% or so of the library.
SMILES,FBW7 act,GPR151 ag,MITF primary,TEAD-YAP block,GPR151 conf act,GPR119 counter
O=C(Nc1nnc(-c2ccco2)o1)c1nc2ccccc2s1,0,4.9*,4,-31,0,-1
CCOc1cc2[nH]c(=O)n(Cc3ccccn3)c(=O)c2cc1OCC,0,0,8,10,·,·
CCOCCCn1c(SCC(N)=O)nc2ccccc2c1=O,0,2,3,14,·,·
COc1ccc(OC)c(C2/C(=C(\O)c3ccc(C)cc3)C(=O)C(=O)N2c2nc3ccccc3s2)c1 (stereo not given),0,-1,-4,-10,·,·
COc1ccc(N2CCN(C(=O)CN3CCN(c4cc(Cl)ccc4C)CC3)CC2)cc1,0,7.2*,-1,-3,0,6
COc1cc(NC(=O)c2cc(Br)ccc2Cl)ccc1N1CCCC1=O,0,5.0*,10,9,1,8
CC1CCC(Nc2nc3ccccc3c3nc(-c4cccnc4)nn23)CC1 (stereo not given),0,8.1*,-1,-2,1,10
CNc1nc(-c2ccc3c(c2)CCN3S(C)(=O)=O)cs1,0,6.8*,7,-40,0,5
CC(OC(=O)CNC(=O)c1cccc([N+](=O)[O-])c1)C(=O)Nc1cccc(C(F)(F)F)c1 (stereo not given),0,2,9,3,·,·
O=C(CNC1CCCC1)Nc1ccc(C(=O)N2CCCCC2)cc1,0,-1,46,2,·,·
CC(=O)N1CCN(C(=O)c2ccc3c(c2)OCO3)CC1,0,5.5*,-2,3,0,-3
CC(C)(C)c1ccc(NC(=O)CSc2nnc(N)s2)cc1,0,1,-14,-39,·,·
CCN(CCCNC(=O)c1c(C)cc(=O)oc1C)c1ccccc1,0,5.1*,3,-10,-1,-8
COc1ccc(CN2CCCC(C(=O)N3CCCC3)C2)cc1 (stereo not given),0,-2,45,-1,·,·
Cc1ccc2c(c1)N(CC(=O)NCc1ccccc1)C(=O)C(C)O2 (stereo not given),0,1,2,-18,·,·
O=C(c1ccc2ccccc2n1)N1CCOCC1,0,5.4*,7,7,0,-5
O=C1NC(c2cccnc2)C(C(=O)c2cccs2)=C1O (stereo not given),0,6.1*,27,0,-1,-12
Cc1cccc(C(=O)N/N=C/c2ccc(N(C)C)cc2)c1O,1,0,-8,-15,·,·
CCCN(CCC)C(=O)c1c[nH]c2ccc(S(=O)(=O)N(C)c3ccc(F)cc3)cc2c1=O,0,0,16,4,·,·
FC(F)(F)c1ccc(NC2=NCCC2)cc1,0,0,19,-8,·,·
CCCCCOc1ccc(NC(=O)c2cccnc2)cc1,0,0,1,22,·,·
COc1cccn2c(C(=O)N3CCCCC3)c(C(F)(F)F)nc12,0,-2,5,10,·,·
O=C(c1cccc(-n2c(=S)[nH]c3cc(Cl)ccc3c2=O)c1)N1CCCC1,0,-1,40,-8,·,·
COc1ccc(-c2cc(-c3ccccc3)c(C#N)c(N)c2C#N)cc1OC,0,-1,-25,9,·,·
COc1ccc(C(=O)N2CCN(C)C[C@@H]2C(C)C)cc1OC1CCN(C(C)=O)CC1,0,2,5,-5,·,·
SMILES,FBW7 act,GPR151 ag,MITF primary,TEAD-YAP block,GPR151 conf act,GPR119 counter
CCOC(=O)c1c(NC(=O)CSc2nnc(-c3ccco3)o2)sc(C)c1C,0,5.1*,25,5,0,-6
N#Cc1ccc(NC(=O)COC(=O)C2COc3ccccc3O2)cc1 (stereo not given),0,7.8*,2,2,0,1
Cc1ccccc1OCC(=O)Nc1ccc(Cl)c(-c2nc3ccccc3s2)c1,0,6.4*,-7,-3,1,20
CCCCC1=NN(C(=O)C(=O)Nc2ccc(OC)cc2)C(O)(C(F)(F)F)C1 (stereo not given),0,0,-15,-1,·,·
Cc1ccc(S(=O)(=O)CCc2nnc(NC(=O)c3ccc(Br)cc3)s2)cc1C,0,0,9,6,·,·
CCOC(=O)c1c(NC(=O)c2ccc(OC)cc2)sc(C(=O)NC2CCCC2)c1C,0,0,26,-6,·,·
